This is an account of results in the supplement of paper PMC9950053.

The structures appear in SMILES notation. Counter-ions that a name gives are not always drawn.

This experiment has as its system Danio rerio larvae (5 dpf). Put plainly: combined upward orientation toward moving lines (periods 7-14) minus DMSO control (percentage points); higher = more orientation with moving lines than DMSO larvae. The following applies: 10 µM; exposure time: 3 h pre-incubation + 3 h imaging. How it is done: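 Wild-type 5 dpf zebrafish larvae (n=48 per drug, 96-well plates, 28.5 °C) were exposed to Tocris FDA-approved library compounds at 10 µM (0.1% DMSO) for 3 h before and 3 h during imaging. Images were taken every 6 s during visual (moving coloured lines) and acoustic stimuli, and larvae were tracked with the DeepLabCut-based Z-LaP Tracker. Each behavioural measure is the treated-group mean minus the DMSO vehicle control mean (n=844), in percentage points. This mapping covers compounds with 4-character plate codes.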
With `COc1cc2c(cc1OC)C1CC(=O)C(CC(C)C)CN1CC2` (stereo unspecified) [Tetrabenazine], the “combined upward orientation toward moving lines” value was -21.4. Turning to `O=c1[nH]c2ccccc2n1C1CCN(CCCC(c2ccc(F)cc2)c2ccc(F)cc2)CC1` [Pimozide], the “combined upward orientation toward moving lines” value is -5.82.

Take `Cc1cccc([C@H](C)c2c[nH]cn2)c1C` [Dexmedetomidine hydrochloride]: the “combined upward orientation toward moving lines” value is -0.0673. For `CC[C@@H](C(N)=O)N1CCCC1=O` [Levetiracetam] the value was -2.84; for `CCN(C)C(=O)Oc1cccc([C@H](C)N(C)C)c1` [Rivastigmine tartrate], -5.99; for `CC(C)C[C@H]1C(=O)N2CCC[C@H]2[C@]2(O)O[C@](NC(=O)[C@@H]3C=C4c5cccc6[nH]c(Br)c(c56)C[C@H]4N(C)C3)(C(C)C)C(=O)N12` [Bromocriptine mesylate], -39. For `CC(O)(CS(=O)(=O)c1ccc(F)cc1)C(=O)Nc1ccc(C#N)c(C(F)(F)F)c1` (stereo unspecified) [Bicalutamide] the value was -2.4; for `C=C1C[C@@H]2[C@H](CC[C@]3(C)C(=O)CC[C@@H]23)[C@@]2(C)C=CC(=O)C=C12` [Exemestane], 1.27; for `C=CCN1C[C@H](C(=O)N(CCCN(C)C)C(=O)NCC)C[C@@H]2c3cccc4[nH]cc(c34)C[C@H]21` [Cabergoline], -13.9.

For the molecule `CN1C[C@H](C(=O)N[C@]2(C)O[C@@]3(O)[C@@H]4CCCN4C(=O)[C@H](Cc4ccccc4)N3C2=O)C[C@@H]2c3cccc4[nH]cc(c34)C[C@H]21` [Dihydroergotamine mesylate], the “combined upward orientation toward moving lines” value was -20.6.

For `N[C@@H]1C[C@H]1c1ccccc1` [Tranylcypromine hydrochloride], the “combined upward orientation toward moving lines” value stood at 1.03.
